Potency data for 39 compounds are collected here from PubChem BioAssay AID1508622 (National Center for Advancing Translational Sciences (NCATS), 2021).

Each structure is given as a SMILES string. Activity calls are given as the source filed them. A call without a number means that no potency is given here. The call rests on the fitted dose curve; in most records, active means well fitted activation curve with a large enough effect; inconclusive means small, poorly fitted or top-dose-only effect; inactive means no such curve, though single readings can be large or run the other way.
Potency means the concentration at half of the fitted maximal effect.

This experiment is described as follows: Confirmatory qHTS for Identification of Small Molecule Activators of Huntingtin-Antisense Promoter Activity. The note with it: HEK293 HTT-AS promoter firefly luciferase reporter, 24 h; series mostly up to 57.5 µM. In short, it runs like this: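 HEK293 luciferase reporter cells, 2,500/well, cultured 24 h, then exposed to compounds at up to 57.5 uM final for 24 h at 37C. Firefly luciferase luminescence read; normalized to vehicle (0%) and zero RLU (-100%).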
Background: Quantitative high-throughput screening tests each substance at several concentrations.
For `CCOc1ccc(CNC(=O)C2CCN(c3nnc(-n4c(C)ccc4C)s3)CC2)cc1`, the Potency entry is “inactive”. Regarding `CCC1=C(c2ccc(C)cc2)S(=O)(=O)N=C1N1CCC(C(=O)NCCc2ccc(Cl)cc2)CC1`, the Potency result is “inactive”. Then `Cc1cccc(CSc2cn(CC(=O)N3CCOCC3)c3ccccc23)c1`, with 3.01 µM (active); and `Cc1cc(Cl)ccc1OCC(=O)N1CCC(c2nc3ccccc3s2)CC1`, with “inactive”; and `CCOc1cc(C(=O)Nc2ccc3oc(-c4ccc(CC)cc4)nc3c2)cc(OCC)c1OCC`, with “inactive”. As for `Cc1cccc(CS(=O)(=O)Cc2ccc(C(=O)NCc3ccc(Cl)cc3)o2)c1`, the entry is “inactive”; as for `O=C(CSc1nc(-c2cccc(F)c2)[nH]c1-c1ccccc1)Nc1ccc2c(c1)OCCO2`, “inactive”.

For `CCOC(=O)C1CCN(S(=O)(=O)c2ccc(N3CCCCS3(=O)=O)cc2)CC1`, the Potency entry was “inactive”.

As to `Cc1ccc(S(=O)(=O)NCCc2csc(-c3ccc(Cl)cc3)n2)cc1`, the Potency entry was “inactive”.

Take `Cc1cccc(C2C=C(c3ccc(F)cc3)Nc3nc4ccccc4n32)c1` (centres undefined): the Potency was 1.07 µM (active). With `CCC(Oc1ccccc1)C(=O)N1CCN(Cc2cc(=O)n3nc(-c4cccc(C)c4)sc3n2)CC1` (centres undefined), the Potency entry is “inactive”.

In the case of `O=C(Nc1cccc(Cl)c1)c1c(NC(=O)C(F)(F)F)sc2c1CCCC2`, the Potency result is “inactive”. As to `COc1ccc(-n2c(-c3ccco3)nc3c(cnn3-c3ccc(Cl)cc3)c2=O)cc1`, the Potency result was “inactive”. Regarding `O=C(CSc1nc(-c2ccc(F)cc2)[nH]c1-c1ccc(F)cc1)Nc1ccc2c(c1)OCCO2`, the Potency result is “inactive”. As for `COc1ccc(-c2noc(N3CCN(c4cccc(Cl)c4)CC3)n2)cc1OC`, the Potency result is “inactive”. For `Cc1ccc(Cn2c(SCc3ccc(C(=O)N4CCCCC4)cc3)nc3ccncc32)cc1`, the Potency result is “inactive”. As for `CCOc1ccc(C(NC(=O)c2cc(OC)c(OC)c(OC)c2)c2cc(Cl)c3cccnc3c2O)cc1` (centres undefined), the entry is “inactive”; as for `COc1ccc(N(CC(=O)N2CCN(c3cccc(C)c3C)CC2)S(=O)(=O)c2c(C)noc2C)cc1`, “inactive”; as for `CCOC(=O)c1ccc(CN(Cc2ccc(C)cc2)S(=O)(=O)c2ccc(NC(C)=O)cc2)cc1`, “inactive”. As for `Cc1ccccc1OCC(=O)Nc1ccccc1C(=O)OCc1cc(=O)n2c(C)csc2n1`, the entry is “inactive”. Then `COc1ccc(NS(=O)(=O)c2ccc(N3CCCCS3(=O)=O)cc2)cc1Cl`, with “inactive”. Regarding `COc1ccc(S(=O)(=O)Nc2cc3c(C(=O)OC(C)C)c(C)oc3c3ccccc23)cc1`, the Potency entry was “inactive”. As for `COc1cc(NS(=O)(=O)c2ccc(-c3cc(C)no3)cc2)cc(OC)c1`, the entry is “inactive”; as for `COc1ccccc1CCNC(=O)c1ccc(-c2nc(CSc3ccc(C)cc3)c(C)o2)cc1`, “inactive”; as for `O=C(Nc1ccc(F)cc1)C1CCN(S(=O)(=O)c2ccc3c(c2)CCCN3C(=O)C2CCC2)CC1`, “inactive”.

Take `COc1cccc(-c2cn3c(n2)sc2cc(C(=O)NCc4cccs4)ccc23)c1`: the Potency is 8.49 µM (active). As for `CCOC(=O)c1ccc(N2C(=O)c3[nH]nc(-c4ccc(OCC)cc4)c3C2c2cccs2)cc1` (centres undefined), the Potency entry is “inactive”.

Consider `CCOC(=O)c1cc2c(=O)n3ccccc3nc2n(CC2CCCO2)c1=NC(=O)c1cc(C)cc(C)c1` (centres undefined), for which the Potency result is “inactive”. Turning to `Cc1c(NS(C)(=O)=O)cccc1-c1nc2ccccc2s1`, the Potency result was “inactive”.

For the compound `COc1ccc(C2(CNC(=O)C(=O)Nc3cccc(C(F)(F)F)c3)CCCC2)cc1OC`, the Potency result was “inactive”.

Take `COc1ccc(S(=O)(=O)N(CCc2ccccc2)CC(=O)Nc2cc(C)cc(C)c2)cc1OC`: the Potency entry was “inactive”. Then `CC(=O)N1CCCc2cc(S(=O)(=O)N(C)CC(=O)Nc3ccc(Cl)cc3C)ccc21`, with “inactive”; and `Cn1cc(CNCC2CCN(c3ncc(C(=O)NO)cn3)CC2)c2ccccc21`, with “inactive”; and `O=C(c1cccs1)N(Cc1cccnc1)c1nc2ccc(F)cc2s1`, with “inactive”. Then `COc1ccc(NC(=O)Cn2nc(C(F)(F)F)c3c2CCCC3)cc1OC`, with “inactive”. In the case of `O=c1c(-c2ccc(O)cc2)coc2cc(O)ccc12`, the Potency is 8.49 µM (active). Then `Cc1ccc(-c2nc3sc(CCNS(=O)(=O)c4cc(F)ccc4F)c(C)n3n2)cc1`, with “inactive”; and `CCc1c(C)nc2nncn2c1Nc1ccc(C(C)C)cc1`, with “inactive”. As for `CCN(CC)CCOc1ccc(C(=C(Cl)c2ccccc2)c2ccccc2)cc1`, the entry is “inactive”.
